{"source": "PubChem BioAssay AID720511", "about": "(Broad Institute, 2013)", "note": "In all, about 350,000 compounds went through this assay and about 1,300 (0.37%) were called active.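 Rule for the calls: active = mean added fluorescence quench of at least 8% versus neutral control, with both replicates also reaching 8%; inconclusive = only one of the mean or replicate conditions met; inactive = mean below 8% and not both replicates reaching 8%.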 The entries come from a sample that favours actives as a whole."}
{"assay": "F508del CFTR correction, initial screen, CFBE line, single point (AID 720511);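 note: cells transiently co-express mutant CFTR-F508del with the halide-sensitive YFP; corrector assay measuring rescue of mutant channel to the surface after 24 h compound exposure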", "conditions": "CFBE cells, YFP halide quenching, at 7.58 µM, active compounds read high, % fluorescence drop versus neutral controls, stimulated with forskolin plus potentiator P3"}
{"smiles": "O=C(C[C@H]1C[C@@H]2c3cc(NC(=O)c4ccc5c(c4)OCO5)ccc3O[C@@H]2[C@@H](CO)O1)NCCN1CCCCC1", "activity (quench increase)": "0.031% (inactive)"}
{"smiles": "CCOC(=O)N1CCN(S(=O)(=O)c2ccc3c(c2)C(C)C(=O)N3)CC1", "note": "(stereo unspecified)", "activity (quench increase)": "8.05% (active)"}
{"smiles": "C[C@H]1CN([C@@H](C)CO)C(=O)c2cc(/C=C/c3ccccc3)cnc2O[C@@H]1CN(C)C(=O)c1ccc(F)cc1", "activity (quench increase)": "-2.58% (inactive)"}
{"smiles": "COc1cc(/C=N/NC(=O)c2cc(-c3ccccc3C)nc3ccccc23)cc(OC)c1O", "activity (quench increase)": "-3.23% (inactive)"}
{"smiles": "CS(=O)(=O)Nc1ccc2c(c1)[C@H]1C[C@H](CC(=O)NCc3ccc(Oc4ccccc4)cc3)O[C@H](CO)[C@H]1O2", "activity (quench increase)": "4.1% (inactive)"}
{"smiles": "Nc1c(Cl)cc(S(N)(=O)=O)cc1S(N)(=O)=O", "activity (quench increase)": "-0.405% (inactive)"}
{"smiles": "CCC(=O)c1ccc(OCC(=O)OCC(=O)NC2CCCCCC2)cc1", "activity (quench increase)": "5.07% (inactive)"}
{"smiles": "CCNC(=O)C[C@@H]1CC[C@@H](NC(=O)NC2CCCCC2)[C@H](CO)O1", "activity (quench increase)": "3.72% (inactive)"}
{"smiles": "CCOC(=O)c1c(NC(=O)CN2C(=O)NC3(CCC(C)CC3)C2=O)sc(C)c1CC", "note": "(stereo unspecified)", "activity (quench increase)": "8.23% (active)"}
{"smiles": "CC1(C(=O)NCc2ccc(F)c(F)c2)Cc2c(-c3ccc4c(c3)OCO4)ccnc2O1", "note": "(stereo unspecified)", "activity (quench increase)": "0.827% (inactive)"}
{"smiles": "C[C@@H]1CCCCO[C@@H](CN(C)S(=O)(=O)c2ccccc2)[C@H](C)CN([C@H](C)CO)C(=O)c2cc(NC(=O)Nc3ccc4c(c3)OCO4)ccc2O1", "activity (quench increase)": "0.334% (inactive)"}
{"smiles": "CC1CCCCN1CCCNc1ccc(C(CC(N)=O)NC(=O)c2ccccc2)cc1[N+](=O)[O-]", "note": "(stereo unspecified)", "activity (quench increase)": "-1.78% (inactive)"}
{"smiles": "CC(=O)NC[C@H]1[C@@H](c2ccc(C#CC(C)C)cc2)[C@@H](CO)N1Cc1ccccn1", "activity (quench increase)": "-0.601% (inactive)"}
{"smiles": "C/C=C/c1ccc([C@H]2[C@@H](CNC(C)C)N(c3nc(CC)cs3)[C@H]2CO)cc1", "activity (quench increase)": "2.62% (inactive)"}
{"smiles": "CCC(=O)N(C)C[C@H]1Oc2cc(C#CC3CC3)ccc2S(=O)(=O)N([C@@H](C)CO)C[C@@H]1C", "activity (quench increase)": "-0.535% (inactive)"}
{"smiles": "COc1ccc(NC(=O)Nc2ccc3c(c2)[C@H]2C[C@H](CC(=O)NC4CCCC4)O[C@H](CO)[C@H]2O3)cc1", "activity (quench increase)": "2.1% (inactive)"}
{"smiles": "COc1ccc(C(=O)N/N=C(\\C)CC(=O)Nc2ccc(Cl)cn2)cc1", "activity (quench increase)": "0.068% (inactive)"}
{"smiles": "COc1ccc(S(=O)(=O)Nc2ccc3c(c2)C(=O)N([C@@H](C)CO)C[C@@H](C)[C@H](CN(C)C(=O)Nc2ccc(C(F)(F)F)cc2)OCCCC[C@@H](C)O3)cc1", "activity (quench increase)": "-1.09% (inactive)"}
{"smiles": "COc1ccc(N2CCN(S(=O)(=O)c3ccc4c(c3)NC(=O)C(C)C(=O)N4)CC2)cc1", "note": "(stereo unspecified)", "activity (quench increase)": "0.269% (inactive)"}
{"smiles": "COc1ccc2c3c(n(C)c2c1)[C@H](CO)N(S(=O)(=O)c1ccc(C)cc1)CC31CN(C(=O)c2ccccn2)C1", "activity (quench increase)": "1.98% (inactive)"}
{"smiles": "CNC(=O)c1cccc2nc3ccccc3nc12", "activity (quench increase)": "-0.402% (inactive)"}
{"smiles": "O=S(=O)(NCc1ccc(Cl)cc1Cl)c1cccs1", "activity (quench increase)": "0.403% (inactive)"}
{"smiles": "Cc1cccc(CNS(=O)(=O)c2ccc(-c3cnc(C4CC4)o3)cc2)c1", "activity (quench increase)": "2.12% (inactive)"}
{"smiles": "COCCCNc1ccn2nc(-c3ccc(CC(C)C)cc3)cc2n1", "activity (quench increase)": "2.65% (inactive)"}
{"smiles": "Cc1ccc(S(=O)(=O)Nc2ccc3c(c2)C(=O)N([C@H](C)CO)C[C@@H](C)[C@H](CN(C)C(=O)Nc2ccc(C(F)(F)F)cc2)OCCCC[C@H](C)O3)cc1", "activity (quench increase)": "-0.228% (inactive)"}
{"smiles": "CO[C@H]1CN(C)C(=O)c2cc(NC(C)=O)ccc2OC[C@H](C)N(C(=O)C2CC2)C[C@H]1C", "activity (quench increase)": "4.09% (inactive)"}
{"smiles": "COc1cccc(-c2cnc3c(NC(C)=O)cc(-c4cc(F)ccc4OC)cn23)c1", "activity (quench increase)": "9.31% (active)"}
{"smiles": "COc1ccc(-c2c(C)cc3oc(=O)cc(-c4ccccc4)c3c2C)cc1OC", "activity (quench increase)": "9.4% (active)"}
{"smiles": "C[C@H]1CN([C@@H](C)CO)C(=O)c2cccc(NS(=O)(=O)c3cccs3)c2O[C@H]1CN(C)Cc1ccc(C(=O)Nc2ccccc2N)cc1", "activity (quench increase)": "0.531% (inactive)"}
{"smiles": "Cn1c(Nc2cccc(Cl)c2)nc2ccccc21", "activity (quench increase)": "0.14% (inactive)"}
{"smiles": "COC(=O)COc1cccc2c(=O)n(CC(=O)NCCc3ccc(OC)c(OC)c3)ccc12", "activity (quench increase)": "-1.22% (inactive)"}
{"smiles": "COc1ccc(/C=C2/CCCc3ccccc3C2=O)cc1", "activity (quench increase)": "14.3% (active)"}
{"smiles": "Cc1ccccc1-c1ccc2c(c1)O[C@H](CN(C)C)[C@@H](C)CN([C@H](C)CO)S2(=O)=O", "activity (quench increase)": "0.748% (inactive)"}
{"smiles": "COc1cc(OC)cc(C(=O)N[C@H](C(=O)Nc2nc3ccccc3[nH]2)C(C)C)c1", "activity (quench increase)": "13.5% (active)"}
{"smiles": "COc1cc(OC)c2c(-c3cccc(-c4cccc(N)c4)c3)cc(=O)oc2c1", "activity (quench increase)": "8.2% (active)"}
{"smiles": "Cc1noc(C)c1C(=O)NCC1COc2ccccc2O1", "note": "(stereo unspecified)", "activity (quench increase)": "19.3% (active)"}
{"smiles": "O=C1Nc2ccccc2C1=NN=Cc1ccco1", "activity (quench increase)": "-2.93% (inactive)"}
{"smiles": "COCC(=O)N1CC[C@H]2[C@H](CO)Nc3ccc(-c4ccc(C(=O)N(C)C)cc4)cc3[C@H]21", "activity (quench increase)": "-0.359% (inactive)"}
{"smiles": "COc1ccc(/C=C2\\N=C3CCCN3C2=O)cc1", "activity (quench increase)": "-1.7% (inactive)"}
{"smiles": "COc1ccc(CNS(=O)(=O)c2ccc(-c3cnc(C4CC4)o3)cc2)cc1", "activity (quench increase)": "-1.13% (inactive)"}
{"smiles": "COc1ccccc1CCNC(=O)C(=O)NCCC1CCCCN1S(=O)(=O)c1cccs1", "note": "(stereo unspecified)", "activity (quench increase)": "0.824% (inactive)"}
{"smiles": "C/C=C/c1ccc2c(c1)O[C@@H](CN(C)C(=O)c1ccccn1)[C@H](C)CN([C@@H](C)CO)S2(=O)=O", "activity (quench increase)": "-2.18% (inactive)"}
{"smiles": "O=C(c1[nH]ncc1-c1ccc(Cl)cc1)C1CO1", "note": "(stereo unspecified)", "activity (quench increase)": "9.82% (active)"}
{"smiles": "NC(=O)CC(NC(=O)Cc1cccc2ccccc12)c1ccc(NCc2cc(F)ccc2F)c([N+](=O)[O-])c1", "note": "(stereo unspecified)", "activity (quench increase)": "0.166% (inactive)"}
{"smiles": "C[C@@H]1CN([C@H](C)CO)C(=O)Cc2cc(NS(=O)(=O)c3ccc(F)cc3)ccc2O[C@H]1CN(C)C", "activity (quench increase)": "-0.0265% (inactive)"}
